Unmarked numbers belong to inactive results.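 Rule for the calls: active = AUC reduced over 20% with Padj below 0.05 in at least 2 of 3 replicates; inactive = otherwise.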
What follows are compounds tested on Akkermansia muciniphila (assay: growth AUC relative to DMSO control (median of replicates) (fraction); higher = more growth (less inhibition), active = hit call of the paper). Details: 20 µM; 24 h.
How it was run: (§1)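 In round-bottom 96-well plates sealed with pierced gas-permeable seals, gut bacterial monocultures in mGAM were grown anaerobically at 37 °C from OD600 0.05 with 20 µM compound (1% DMSO). OD600 readings were taken hourly for 24 h, and the minimum OD was set to 0. Area under the growth curve was then normalised to the plate median of solvent-only wells, or to row and column medians on the industrial chemical plate. The value given is the median of three biological replicates grown on separate days.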

SMILES	growth AUC
BrCCBr	1.11
O=C(O)c1ccc(Cl)nc1	0.953
N#CCNC(=O)c1cnccc1C(F)(F)F	0.888
O=C1c2ccccc2C(=O)N1SC(Cl)(Cl)Cl	1
CCC(CC)Nc1c([N+](=O)[O-])cc(C)c(C)c1[N+](=O)[O-]	1.03
COc1ccc(/C(=C/C(=O)N2CCOCC2)c2ccc(Cl)cc2)cc1OC	1.1
CON(C)C(=O)Nc1ccc(Br)c(Cl)c1	0.863
COP(=S)(NC(C)C)Oc1ccc(C)cc1[N+](=O)[O-] (stereo not drawn)	0.926
CCCCc1c(C)nc(N(C)C)[nH]c1=O	0.964
CCCSP(=S)(OCC)Oc1ccc(Cl)cc1Cl (stereo not drawn)	1.06
O=S1(=O)OCC2C(CO1)C1(Cl)C(Cl)=C(Cl)C2(Cl)C1(Cl)Cl (stereo not drawn)	1.39
Oc1ccc(-c2ccccc2)cc1	0.809
CC(C)(C)c1ccc(CSc2cnn(C(C)(C)C)c(=O)c2Cl)cc1	0.971
CCOc1ccc(C(C)(C)COCc2cccc(Oc3ccccc3)c2)cc1	1.08
CNC(=O)Oc1cccc2c1OC(C)(C)C2=O	1.05
CCOC(=O)N(C)C(=O)CSP(=S)(OCC)OCC	1.11
Nc1c(Cl)cc([N+](=O)[O-])cc1Cl	0.958
O=C1C(Cl)=C(Cl)C(=O)C(Cl)=C1Cl	1.08
COc1cc(OC)nc(NC(=O)[N-]S(=O)(=O)c2ncccc2OCC(F)(F)F)n1.[Na+]	1.07
Cc1cc(Cl)ccc1N=CN(C)C.Cl	1.06

SMILES	growth AUC
CCOCn1c(-c2ccc(Cl)cc2)c(C#N)c(Br)c1C(F)(F)F	1.07
CCOP(=S)(OCC)Oc1cnc2ccccc2n1	0.881
C#CCC1=C(C)C(OC(=O)C2C(C=C(C)C)C2(C)C)CC1=O (stereo not drawn)	1.05
CCOP(=S)(OCC)SCCS(=O)CC (stereo not drawn)	1.04
CO/N=C(/C(=O)OC)c1ccccc1CO/N=C(\C)c1cccc(C(F)(F)F)c1	0.96
CCSC(=O)N1CCCCCC1	0.873
COC(C)(C)CCCC(C)C/C=C/C(C)=C/C(=O)OC(C)C (stereo not drawn)	0.867
Clc1c(Cl)c(Cl)c(Cl)c(Cl)c1Cl	0.994
C[C@@H]1C[C@@H]([C@H](O)CC2CC(=O)NC(=O)C2)C(=O)[C@@H](C)C1	1.15
CCS(=O)(=O)Cc1ccccc1OC(=O)NC	1.05
CC1CNC(=S)N1 (stereo not drawn)	1
CCNc1nc(Cl)nc(NC(C)(C)C)n1	1.01
COP(=O)(OC)OC(Br)C(Cl)(Cl)Br (stereo not drawn)	0.978
O=C(NC(=O)c1ccccc1Cl)Nc1ccc(OC(F)(F)F)cc1	1.06
O=C(O)C(Cl)Cl	0.875
CCCOc1nn(C(=O)[N-]S(=O)(=O)c2ccccc2C(=O)OC)c(=O)n1C.[Na+]	0.978
Oc1ccc(Cl)cc1	0.989
C/C(=N\NC(=O)Nc1cc(F)cc(F)c1)c1ncccc1C(=O)[O-].[Na+]	1.33
CCCN(CCOc1c(Cl)cc(Cl)cc1Cl)C(=O)n1ccnc1	1.05

The compounds below were run on Bacteroides caccae in the same assay as above. Details: 20 µM; 24 h.
How it was run: as §1

SMILES	growth AUC
BrCCBr	0.998
O=C(O)c1ccc(Cl)nc1	0.985
N#CCNC(=O)c1cnccc1C(F)(F)F	1.01
O=C1c2ccccc2C(=O)N1SC(Cl)(Cl)Cl	1.02
CCC(CC)Nc1c([N+](=O)[O-])cc(C)c(C)c1[N+](=O)[O-]	0.888
COc1ccc(/C(=C/C(=O)N2CCOCC2)c2ccc(Cl)cc2)cc1OC	0.962
CON(C)C(=O)Nc1ccc(Br)c(Cl)c1	1.04
COP(=S)(NC(C)C)Oc1ccc(C)cc1[N+](=O)[O-] (stereo not drawn)	0.974
CCCCc1c(C)nc(N(C)C)[nH]c1=O	1.01
CCCSP(=S)(OCC)Oc1ccc(Cl)cc1Cl (stereo not drawn)	0.796
O=S1(=O)OCC2C(CO1)C1(Cl)C(Cl)=C(Cl)C2(Cl)C1(Cl)Cl (stereo not drawn)	0.997
Oc1ccc(-c2ccccc2)cc1	1.03
CC(C)(C)c1ccc(CSc2cnn(C(C)(C)C)c(=O)c2Cl)cc1	0.95
CCOc1ccc(C(C)(C)COCc2cccc(Oc3ccccc3)c2)cc1	0.967
CNC(=O)Oc1cccc2c1OC(C)(C)C2=O	1.03
CCOC(=O)N(C)C(=O)CSP(=S)(OCC)OCC	1.04
Nc1c(Cl)cc([N+](=O)[O-])cc1Cl	0.927
O=C1C(Cl)=C(Cl)C(=O)C(Cl)=C1Cl	1.09
COc1cc(OC)nc(NC(=O)[N-]S(=O)(=O)c2ncccc2OCC(F)(F)F)n1.[Na+]	0.973
Cc1cc(Cl)ccc1N=CN(C)C.Cl	0.997

SMILES	growth AUC
CCOCn1c(-c2ccc(Cl)cc2)c(C#N)c(Br)c1C(F)(F)F	0.902
CCOP(=S)(OCC)Oc1cnc2ccccc2n1	0.925
C#CCC1=C(C)C(OC(=O)C2C(C=C(C)C)C2(C)C)CC1=O (stereo not drawn)	0.892
CCOP(=S)(OCC)SCCS(=O)CC (stereo not drawn)	1.02
CO/N=C(/C(=O)OC)c1ccccc1CO/N=C(\C)c1cccc(C(F)(F)F)c1	0.937
CCSC(=O)N1CCCCCC1	1.05
COC(C)(C)CCCC(C)C/C=C/C(C)=C/C(=O)OC(C)C (stereo not drawn)	1
Clc1c(Cl)c(Cl)c(Cl)c(Cl)c1Cl	1.01
C[C@@H]1C[C@@H]([C@H](O)CC2CC(=O)NC(=O)C2)C(=O)[C@@H](C)C1	1.02
CCS(=O)(=O)Cc1ccccc1OC(=O)NC	0.949
CC1CNC(=S)N1 (stereo not drawn)	1.03
CCNc1nc(Cl)nc(NC(C)(C)C)n1	0.987
COP(=O)(OC)OC(Br)C(Cl)(Cl)Br (stereo not drawn)	0.987
O=C(NC(=O)c1ccccc1Cl)Nc1ccc(OC(F)(F)F)cc1	0.915
O=C(O)C(Cl)Cl	0.977
CCCOc1nn(C(=O)[N-]S(=O)(=O)c2ccccc2C(=O)OC)c(=O)n1C.[Na+]	1.02
Oc1ccc(Cl)cc1	0.997
C/C(=N\NC(=O)Nc1cc(F)cc(F)c1)c1ncccc1C(=O)[O-].[Na+]	1
CCCN(CCOc1c(Cl)cc(Cl)cc1Cl)C(=O)n1ccnc1	0.886

Source: the supplement of paper PMC12669032
